The panel holds about 83,000 compounds, 20% with a hit somewhere; the sample as a whole holds those more often.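 Plates (96-well) were seeded with cells, treated with compound at one concentration, and incubated for 48 hours before percent growth was determined.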 A number with no mark means an inactive call. Active and inactive are the calls of the source. How the source made its calls: active means growth percent below 10; inactive means the rest.
Tested on: MDA-MB-468 breast
Assay: NCI-60 one-dose screen, 48 h (100 = growth as untreated, 0 = no growth, -100 = all killed)
Settings: 10 µM unless noted

| Structure (SMILES) | growth |
| --- | --- |
| CC#CC(=O)N1CCC[C@H]1c1nc(-c2ccc(C(=O)Nc3ccccn3)cc2)c2c(N)nccn12 | 59.6% |
| CCCCCCc1cc2cc(-c3nc4ccccc4[nH]3)c(=Nc3ccccc3C)oc2cc1O | -5.99% (active) |
| O=C1NC(=O)C2(CCCC2C(=O)O)N1 (configuration not stated) | 107% |
| COc1ccc(Cn2cc3c(c2-c2cc(OC)c(OC)c(OC)c2)CCc2cnoc2-3)cc1 | 4.09% (active) |
| Nc1cc(F)ccc1[N+](=O)[O-] | 100% |
| CC1(C)Cc2c(cn(Cc3ccccc3)c2-c2ccccc2)-c2oncc21 | 88.5% |
| CCc1ccc(Nc2ncnc3c2cnn3-c2cccc(Br)c2)cc1 | 91% |
| CCOC(=O)C1=C(C(=O)c2ccccc2)C(c2cccc([N+](=O)[O-])c2)C(C(=O)c2ccccc2)=C(C(=O)OCC)N1 | 83.2% |
| O=C(/C=C/c1ccc(Oc2ccc(Br)cc2)cc1)c1ccc(Br)cc1 | 98.3% |
| COC(=O)/C=C1/SC(=Nc2cccc(OC)c2)N(CCc2c[nH]c3ccc(O)cc23)C1=O | 49.3% |
| NC(=O)c1cccc(-n2ccc3cc(NC(=O)Nc4ccc(Cl)c(Cl)c4)ccc32)n1 | 60.8% |
| Cc1nnc(-n2c(O)cc(=O)n(-c3ccccc3)c2=S)nc1/C=C/c1ccc(N(C)C)cc1 | 25.8% |
| O=[N+]([O-])c1cc(NS(=O)(=O)c2ccccc2)ccc1NS(=O)(=O)c1ccccc1 | 92.9% |
| CCCCCCNC(=O)Oc1ccc(/C(=C(/C)c2ccccc2)c2ccc(OCCN3CCCCCC3)cc2)cc1 | 9.72% (active) |
| CC1(C)C2CCC1(C)C1(C2)OCCS1 (configuration not stated) | 89.8% |
| CCCCCCCCCCCCCCCCCC[n+]1ccc2c(C)c3c(c(C)c2c1)c1cc(O)ccc1n3CC | -18.3% (active) |
| CC(C)=CCC/C(C)=C/CC/C(C)=C/CSC[C@H](NC(=O)CCCCCN1CCN(C)CC1)C(=O)NC1CCCCCC1 | 48.2% |
| C=CC(=O)Nc1cccc(-c2nc(SC)nc(NCCN3CCOCC3)c2C#N)c1 | 97.8% |
| COC(=O)C(O)c1ccccc1 (configuration not stated) | 112% |
| CC1=C(SCCC(=O)OC(C[Se]C2=C(C)C(=O)c3ccccc3C2=O)C(=O)NCCCCCC(=O)OCc2ccccc2)C(=O)c2ccccc2C1=O (configuration not stated) | 30.5% |
| CCC(c1ccc(OC)cc1)C(CC)c1ccc(O)c(CN2CCN(C)CC2)c1 (configuration not stated) | 30% |
| COc1ccc(C2Nc3nc(OC)n(C)c(=O)c3N=C3c4ccccc4C(=O)C32)cc1 (configuration not stated) | 104% |
| O=C(NC1CCCCC1)OCc1c(COC(=O)NC2CCCCC2)c(-c2ccc(Cl)c(Cl)c2)n2c1CCC2 | -61.7% (active) |
| C=CC1=C(C)C2=NC1=CC1=NC(=CC3=C(C)C4=C(O)C(C(=O)O)C(=C5NC(=C2)C(C)C5CCC(=O)O)C4=N3)C(CC)=C1C (configuration not stated) | 115% |
| O=[N+]([O-])c1ccc([I+]c2ccccc2)cc1 | -5.9% (active) |
| CCc1nc(N)nc(N)c1C#CC(C)c1ccc(-c2ccncc2)cc1Cl (configuration not stated) | 5.88% (active) |
| Cc1c(C(N)=O)sc2c1c(=O)n(Cc1ccccc1)c1nnc(S(C)(=O)=O)n21 | 57.1% |
